Assay results taken from PubChem BioAssay (Tox21).
Records with an inconclusive call do not appear. A number with no mark means an inactive call. The call rests on the fitted dose curve; in most records, active means well fitted activation curve with a large enough effect in the repeat runs; inconclusive means weak or mixed curves; inactive means flat fitted curve, though single readings scatter.

Test: A CellTox Green Cytotoxicity Assay to monitor cytotoxicity in HEK293 cells - 24 hour (AID 1224875); further: nearly all actives have a fitted effect of over 45% in size
Details: CellTox Green fluorescence, stronger effect = higher value; series mostly up to 76.8 µM; activity change: at the top concentration
Description: National Center for Advancing Translational Sciences [NCATS]
NIH Chemical Genomics Center [NCGC]
U.S. Environmental Protection Agency [EPA]
National Institutes of Environmental Health Sciences [NIEHS]
National Toxicology Program [NTP]
Cell-based models are critical for drug discovery. Determining the natural cytotoxic effects resulting from test compounds is an essential research activity. A CellTox Green Cytotoxicity Assay to monitor cytotoxicity in real time of continues cell culture during 40 hours of the compound treatment was used to screen Tox21 10K library compounds in Hek293 cells. CellTox Green Cytotoxicity Assay is a nonlytic, homogeneous, biofluorescent method to measure cytotoxicity in cell culture after experimental manipulation. The assay system uses a proprietary asymmetric cyanine dye that is excluded from viable cells but preferentially stains the dead cell's DNA. […] Viable cells produce no appreciable increases in fluorescence. Therefore, the fluorescence signal produced by the binding interaction with dead cell DNA is proportional to cytotoxicity.
The mixture of Hek293 cell suspension and reagents were dispensed at 600cells/6 ul/well in 1536-well tissue culture treated black solid bottom plates using a Multidrop dispenser. After the assay plates were incubated at a 37 C/5% CO2 incubator for 5 hours, 23 nL of compounds dissolved in DMSO, positive and negative controls was transferred to the assay plate by a pintool work station. The plates were incubated at 37 C for 40 hours. The fluorescence intensity were measured at 0h, 8h, 16h, 24h, 32h and 40h time points using ViewLux plate reader during compound treatment.
On the % scale 0 is the no-effect control and ±100 the full control effect.

| SMILES | activity change |
| --- | --- |
| Cc1nc2ccc(CN(C)c3ccc(C(=O)N[C@@H](CCC(=O)O)C(=O)O)s3)cc2c(=O)[nH]1 | 11.3% [at 35.3 µM] |
| CCOc1c(N2CCOCC2)cnn(C)c1=O | -19% [at 35.3 µM] |
| CC(C)=CCC/C(C)=C/C#N | 0.123% |
| CCCOC(=O)CC | 4.99% |
| CCOc1ccc2nc(S(N)(=O)=O)sc2c1 | -7.01% [at 35.3 µM] |
| O=C(O)CNC(=O)c1ccccc1 | -21.7% [at 35.3 µM] |
| COc1cc(C(=O)OC(COCCC(C)C)CN2CCOCC2)cc(OC)c1OC (stereo not given) | -10.9% [at 35.3 µM] |
| CC(C)CCCO | -7.71% |
| CN(C)CCN(C)CCN(C)C | -10.2% |
| CCOC(=O)COC(=O)c1ccccc1C(=O)OCC | -16.5% |
| O=C1c2ccccc2C(=O)c2cc(O)ccc21 | -37.7% |
| CN(C)C(=O)Oc1ccc[n+](C)c1 | -1.66% [at 35.3 µM] |
| NCCCC[C@H](N[C@@H](CCc1ccccc1)C(=O)O)C(=O)N1CCC[C@H]1C(=O)O | 2.52% [at 35.3 µM] |
| C=CCCC(=O)O | 5.23% |
| Cc1nc(C2CCCCC2)c(-c2ccc(S(N)(=O)=O)c(F)c2)o1 | -13% [at 35.3 µM] |
| CC(=O)c1ccc2ccccc2c1 | -0.62% |
| O=C(c1ccccc1O)c1ccccc1O | 24.9% |
| C=CCCCCCCCCC(=O)OCC | 14.3% |
| C[C@H]1C[C@H]2[C@@H]3CCC4=CC(=O)C=C[C@]4(C)[C@H]3C(=O)C[C@]2(C)[C@@]1(O)C(=O)CO | -3.88% [at 35.3 µM] |
| CN1C(C)(C)CC(O)CC1(C)C | -13.1% |

| SMILES | activity change |
| --- | --- |
| CCCC(C)C(=O)OCC (stereo not given) | -11.1% |
| CC(N)C12CC3CC(CC(C3)C1)C2 (stereo not given) | -11.6% [at 35.3 µM] |
| CCOC(=O)C(=O)CCCCCCl | -12.6% [at 35.3 µM] |
| CCN[C@H]1C[C@H](C)S(=O)(=O)c2sc(S(N)(=O)=O)cc21 | 0.901% [at 35.3 µM] |
| C1CCC2=NCCCN2CC1 | -10.7% |
| COc1cccc(OC)c1C(=O)N[C@@H]1C(=O)N2[C@@H]1SC(C)(C)[C@@H]2C(=O)O | -9.94% [at 35.3 µM] |
| CC(C)C[C@@H](N)C(=O)O | -2.57% [at 15.8 µM] |
| CC(C)(C)OC(=O)c1cccc(N)c1 | 6.89% |
| CN1CC(=O)N/C1=N/C(=O)Nc1cccc(Cl)c1 | 4.29% [at 35.3 µM] |
| O=C(O)c1cn(C2CC2)c2cc(N3CCNCC3)c(F)cc2c1=O | -2.6% [at 35.3 µM] |
| O=C(O)c1cc(C(=O)O)cc(C(=O)O)c1 | 20.5% |
| CNC(=O)Nc1ccc(Cl)c(Cl)c1 | 2.51% |
| COc1cc2c(cc1OC)-c1cc3ccc(OC)c(OC)c3c[n+]1CC2 | 6.97% |
| CCCCOCCOC(=O)COc1cc(Cl)c(Cl)cc1Cl | -11.6% |
| CC(=O)OCC(=O)[C@@]1(O)[C@H](C)C[C@H]2[C@@H]3CCC4=CC(=O)C=C[C@]4(C)[C@@]3(F)[C@@H](O)C[C@@]21C | 5.46% [at 35.3 µM] |
| C[N+]1(C)[C@@H]2CC(OC(=O)[C@H](CO)c3ccccc3)C[C@H]1[C@@H]1O[C@@H]12 (stereo not given in full) | 1.77% [at 35.3 µM] |
| N[C@H](C(=O)O)[C@@H](O)c1ccc(O)c(O)c1 | 0% [at 35.3 µM] |
| Cc1cccc(C)c1NC(=O)CC12CCCN1CCC2 | 7.43% [at 35.3 µM] |
| [K+] | 1.26% |
| CCCCCC(C)N (stereo not given) | -9.3% [at 35.3 µM] |
